PubChem BioAssay AID687021 (Broad Institute, 2013)
Calls of active or inactive are those of the source.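 How the source made its calls: active means compounds lowering luciferase light whose fitted half-effect concentration is at most twice the top tested dose; inconclusive means flat curve with 30 to 70% inhibition, or poor fit; inactive means the rest.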

Assay: luciferase signal loss, tTA control fusion, HeLa F-luc tTA cells, dry powder, counter-screen for HIV Env fusion inhibitor project, dose response (AID 687021)

| SMILES | outcome |
| --- | --- |
| CCOc1ccc(S(=O)(=O)NCc2ccncc2)cc1 | inactive |
| C[C@H]1CCCCO[C@@H](CN(C)Cc2ccncc2)[C@@H](C)CN([C@@H](C)CO)C(=O)c2cc(NC(=O)Nc3ccccc3)ccc2O1 | inactive |
| Cc1ccc(S(=O)(=O)Nc2cccc3c2O[C@@H](CN(C)Cc2ccc(Cl)c(Cl)c2)[C@@H](C)CN([C@H](C)CO)C3=O)cc1 | inactive |
| Cc1noc(C)c1S(=O)(=O)Nc1cccc2c1O[C@@H](CN(C)Cc1ccc(C(F)(F)F)cc1)[C@H](C)CN([C@@H](C)CO)C2=O | inactive |
| Cc1ccc(C)n1-c1ccc(C(=O)O)c(O)c1 | inactive |
| COC(=O)COc1ccc(S(=O)(=O)NCc2ccncc2)cc1 | inactive |
| CC1(C)CC(NC(=O)C(=O)Nc2ccc(Cl)cc2)CC(C)(C)N1 | inactive |
| Cc1noc(C)c1S(=O)(=O)Nc1cccc2c1O[C@@H](CN(C)Cc1ccc(C(F)(F)F)cc1)[C@H](C)CN([C@H](C)CO)C2=O | inactive |
| C[C@@H]1CN([C@H](C)CO)C(=O)c2cccc(NC(=O)C3CCCCC3)c2O[C@H]1CN(C)Cc1ccccc1 | inactive |
| COc1ccc(-c2nn(C)c(=O)c3ccccc23)cc1NC(=O)Cn1nc(C)c2ccccc2c1=O | inactive |
| CCCNC(=O)N1[C@H](C#N)[C@H](c2ccc(-c3cccnc3)cc2)[C@@H]1CO | inactive |
| CCCOc1ccc(S(=O)(=O)NCc2cccnc2)cc1 | inactive |
| CCOc1ccc(C(=O)C2CCN(CC(=O)Nc3ccccc3N3CCOCC3)CC2)cc1 | inactive |
| Oc1ccc(CNc2ccccc2F)c2cccnc12 | inactive |
| CCCOc1ccc(S(=O)(=O)NCc2ccncc2)c2ccccc12 | inactive |
| Cc1noc(C)c1S(=O)(=O)Nc1cccc2c1O[C@H](CN(C)Cc1ccc(C(F)(F)F)cc1)[C@H](C)CN([C@H](C)CO)C2=O | inactive |
| C[C@@H]1CN([C@H](C)CO)C(=O)c2cccc(NS(=O)(=O)c3ccc(Cl)cc3)c2O[C@@H]1CN(C)Cc1ccc(Cl)c(Cl)c1 | inactive |
| Cc1oc(-c2ccc(Cl)cc2)nc1CN1CCCC(C(=O)NCc2cccnc2)C1 (configuration not stated) | inactive |
| O=C(CCc1ccc(S(=O)(=O)N2CCOCC2)cc1)Nc1nc(COc2ccccc2)cs1 | inactive |
| CC(=O)Nc1ccc(NC(=O)CN(c2ccc(C34CC5CC(CC(C5)C3)C4)cc2)S(C)(=O)=O)cc1 | inactive |
| CCOc1ccc(S(=O)(=O)NCc2ccncc2)cc1OCC | inactive |
| Nc1nonc1C(=O)NCCNCc1c(OCc2ccccc2F)ccc2ccccc12 | inactive |
